From PubChem BioAssay (NCI) come the findings set out here.

SMILES strings stand for the structures. About 83,000 compounds went through this panel and 20% of them were active in at least one assay; those are over-represented in the sample as a whole.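 The endpoint reported here, percent growth, reads 100 for growth as untreated, 0 for no net growth and -100 for all cells dead.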 Values without a mark were called inactive. Activity calls are given as the source filed them. The calls were made as follows: active = growth percent below 10; inactive = the rest.

What all share (assay): NCI-60 one-dose screen, 48 h (100 = growth as untreated, 0 = no growth, -100 = all killed)
In assay [1] the test system is NCI-H23 lung. Conditions: 10 µM unless noted.
In assay [2] the test system is NCI-H226 lung. Conditions: 10 µM unless noted.
The subject of assay [3] is NCI-H322M lung. Conditions: 10 µM unless noted.
The test system of assay [4] is HOP-62 NSCLC. Conditions: 10 µM unless noted.
Assay [5] has as its system NCI-H460 lung. Conditions: 10 µM unless noted.
For assay [6], the system named is HOP-92 NSCLC. Conditions: 10 µM.
The subject of assay [7] is A549/ATCC NSCLC. Conditions: 10 µM unless noted.
The subject of assay [8] is 786-0 renal. Conditions: 10 µM unless noted.
Assay [9] concerns COLO 205 colon. Conditions: 10 µM unless noted.

Consider `COc1cc(-c2nn(C(C)(C)C)cc2-c2ccnc(NCCCNS(=O)(=O)c3ccc(Cl)cc3)n2)ccc1Cl`, for which the growth in [1] is 73%; in [2] it was 53.8%; in [3] it was 78.2%; in assay [4], 61.7%; in assay [5], 55.1%; in assay [6] it was 48.6%. Besides, the growth in assay [7] is 36.3%; in assay [8], 69%; in [9], 81.5%.

In the case of `Nc1ncc(-c2ccc3ncnc(N4CCc5cc(F)c(Cl)cc54)c3c2)cn1`, the growth in [1] is 31.7%; in [2], 20.7%; in assay [3], 23%; in assay [4], 19.6%; in assay [5] it was 23%; in [6], -10.9% (active). The figures for the growth in [7], in [8] and in [9] were 10.4%, 3.19% (active) and 39.9%, respectively.

As for `COc1cc(-c2nn(C(C)(C)C)cc2-c2ccnc(NCCCNS(=O)(=O)c3ccc(F)cc3)n2)ccc1Cl`, the growth in assay [1] is 82.3%; in [2], 72%; in [3], 87.4%; in assay [4], 71.9%; in assay [5], 84.2%; in assay [6], 70.4%. For the same compound, the values for the growth in assay [7], in assay [8] and in [9] were 50.2%, 76.3% and 96.1%, respectively.

For the compound `Cc1cc(S(=O)(=O)N(C)C)cc(NCC(=O)NC(=O)NCC(C)C)c1C`, the growth in assay [1] was 94.5%; in [2], 90.7%; in assay [3] it was 100%; in assay [4], 78.6%; in [5], 109%; in [6], 84.5%. Besides, the growth in assay [7] was 88%; in assay [8], 91.1%; in assay [9], 109%.

`COc1cc(-c2ccc3ncnc(NCc4ccccc4)c3c2)cnc1OC`: the growth in assay [1] is 67%; in assay [2] it was 68.3%; in [3], 26.3%; in [4], 36.2%; in assay [5] it was 69.1%; in [6] it was 5.49% (active). Moreover, the results for the growth in assay [7], in [8] and in assay [9] were 38.6%, 44.8% and 87.6%, respectively.

With `COc1ccc(C2c3sc4c(C)cccc4c3Oc3nc(CC(=O)Nc4ccccc4)[nH]c(=O)c32)cc1` (centres undefined), the growth was 62.2% in assay [1]; 65.8% in assay [2]; 95.4% in assay [3]; 60.5% in assay [4]; 87.1% in [5]; 59.1% in assay [6]. In addition, the growth in assay [7] is 93.7%; in assay [8] it was 95.3%; in assay [9] it was 106%.

Take `CC1(C)[C@@H](O)CC[C@]2(C)[C@H]3CC[C@@H]4[C@H]5[C@H](C(=O)/C=C\c6ccccn6)CC[C@]5(O)CC[C@@]4(C)[C@]3(C)CC[C@@H]12`: the growth in assay [1] was 31.7%; in [2], 16.3%; in [3], 84.3%; in assay [4] it was 73.6%; in assay [5], 15.6%; in assay [6], 60.9%. In addition, the growth is 49.7% in [7], 32.7% in assay [8] and 67.7% in assay [9].

Consider `N/C(=N\C(N)=N\c1nc2ccccc2s1)c1ccc2ccccc2c1`, for which the growth in assay [1] is 53.2%; in assay [2] it was 62.7%; in [3] it was 96.8%; in assay [4], -28% (active); in assay [5] it was 68.1%; in assay [6], 88.6%. The growth in assay [7] is 9.92% (active); in assay [8], 87.9%; in [9] it was 109%.

Consider `Nn1c(N/N=C/c2nc3ccccc3s2)n[nH]c1=S`, for which the growth in assay [1] is 91.8%; in assay [2], 104%; in [3], 109%; in assay [4], 74.8%; in [5], 110%; in assay [6] it was 98.7%. The growth in assay [7] was 95.3%; in assay [8] it was 96.1%; in assay [9] it was 115%.

With `O=C(Nc1ccc(N=Cc2c(O)[nH]c3ccccc23)cc1)Nc1nccs1`, the growth was 37.8% in assay [1]; 30% in [2]; 52.8% in [3]; 37.3% in assay [4]; 16.8% in assay [5]; 49.8% in assay [6]. Also, the results for the growth in assay [7], in assay [8] and in [9] were 56.6%, 52.9% and 25.7%, respectively.

As to `COc1ccc(S(=O)(=O)NCCCNc2nccc(-c3cn(C(C)(C)C)nc3-c3ccc(Cl)c(OC)c3)n2)cc1`, the growth is 87.7% in assay [1]; 73.6% in assay [2]; 82.5% in [3]; 63.3% in assay [4]; 84.9% in assay [5]; 69.4% in assay [6]. The growth is 64.4% in [7], 79.7% in assay [8] and 105% in assay [9].

On to `Cc1ccc(NC(=O)CNc2cc(C(N)=O)cc(F)c2C)c(Cl)c1`, for which the growth was 86.9% in assay [1]; 80.5% in assay [2]; 102% in assay [3]; 71.8% in assay [4]; 102% in assay [5]; 74.9% in assay [6]. The growth was 91.9% in [7], 92.9% in [8] and 112% in assay [9].

Turning to `CCCn1cnc2c(c1=N)C(c1ccc(F)cc1)c1sc3c(C)cccc3c1O2` (centres undefined), the growth was 25.7% in assay [1]; 8.74% (active) in [2]; 49.9% in [3]; 32% in [4]; 8.38% (active) in assay [5]; 33.5% in [6]. In addition, the figures for the growth in [8] and in [9] were 23.5% and 52.2%, respectively.

As for `CCc1cccc(NC(=O)CNc2cc(S(=O)(=O)N(C)C)cc(C)c2C)c1`, the growth in assay [1] is 81.4%; in assay [2] it was 77%; in assay [3] it was 105%; in assay [4], 73.8%; in [5], 102%; in assay [6], 72%. The values for the growth in assay [8] and in assay [9] were 85.2% and 111%, respectively.
